From PubChem BioAssay AID833 (The Scripps Research Institute Molecular Screening Center, 2007)
In all, about 16,000 compounds went through this assay and about 80 (0.5%) were called active. Shown is part of a subset that was picked to be rich in actives. A number with no mark means an inactive call. Rule as the data show it: active = activation above about 15%; inactive = the rest.

What follows are compounds tested against Galanin receptor type 2 (Rattus norvegicus) (UniProt O08726) (assay: agonists of rat galanin receptor 2 (GALR2) (AID 833)). Conditions: cell-based GALR2 agonist screen; at 10 µM; active compounds read high.
Galanin receptor type 2 (Rattus norvegicus), sequence (O08726 whole entry, looked up): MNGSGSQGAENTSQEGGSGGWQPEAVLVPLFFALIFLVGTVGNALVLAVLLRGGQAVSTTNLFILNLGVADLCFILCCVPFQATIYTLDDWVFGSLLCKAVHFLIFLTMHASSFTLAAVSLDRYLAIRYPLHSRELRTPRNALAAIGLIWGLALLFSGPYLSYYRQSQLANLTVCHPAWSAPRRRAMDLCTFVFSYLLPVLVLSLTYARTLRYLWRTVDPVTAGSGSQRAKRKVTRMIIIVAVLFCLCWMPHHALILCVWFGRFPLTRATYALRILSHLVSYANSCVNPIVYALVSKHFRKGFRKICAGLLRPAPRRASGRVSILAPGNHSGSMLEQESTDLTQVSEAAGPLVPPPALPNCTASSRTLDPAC

SMILES | activation
C=C(C)c1cccc(C(C)(C)NC(=O)CC(C)=O)c1 | -4.52%
CN(NS(=O)(=O)c1ccc(C(F)(F)F)cc1)c1cnn(C)c(=O)c1Cl | -5.39%
O=C(Cn1nnc(N2CCOCC2)n1)N/N=C/c1ccc(-c2cccc([N+](=O)[O-])c2)o1 | -7.32%
COc1ccc(/C=N/N2CCC(=O)Nc3ccccc32)c(OC)c1 | -4.04%
CS(=O)(=O)/N=C(\N)c1ccncc1 | -6.47%
N/C(=N\S(=O)(=O)c1ccc(Cl)cc1)N1CCOCC1 | -1.28%
CCOc1ccc(C(N)=O)c(SCC(=O)O)c1 | -10.1%
Fc1ccc(Oc2nc(Oc3ccc(F)cc3)nc(N3CCSCC3)n2)cc1 | -8.25%
COC(=O)c1sc(S(C)=O)c(-c2ccon2)c1C (stereo not drawn) | -6.07%
COC(=O)C1=C(c2ccccc2)C(c2ccccc2)=C(C(=O)OC)C1=O | -1.25%
CC(C)[C@H]1COC(c2cccc(C3=N[C@@H](C(C)C)CO3)n2)=N1 | -5.78%
O=c1oc2c3ccccc3c3oc(=O)sc3c2s1 | 16.7% (active)
CCOC(=O)c1ccc(NC)c(N)c1 | -7.18%
CC(=O)/C(=C\N(C)C)c1ncccc1[N+](=O)[O-] | -5.71%
N#CC(C#N)=CNc1c(F)cccc1Cl | -9.67%
FC(F)(F)c1cccc(NC(=S)NNc2nccc(C(F)(F)F)n2)c1 | -8.08%
O=C1C2C3C=CC(O3)C2C(=O)N1OCc1ccc(OC(F)(F)F)cc1 (stereo not drawn) | -2.8%
O=C(Nc1cccnc1Oc1ncnc2cc(Cl)ccc12)c1ccc(F)cc1 | -3.54%
O=c1[nH]c2ccccc2s1 | -3.62%
CN(C)c1ccc(/C=C(\C#N)S(C)(=O)=O)c(Cl)c1 | -4.37%
Cc1noc(C)c1C(=O)c1c(C)[nH]n(-c2ccccc2)c1=O | -4.7%
O=C(Cc1cc(F)cc(F)c1)n1nccc1-c1cccs1 | -4.48%
COC(=O)c1ccsc1NC(C)=O | -5.28%
Cn1nnnc1SCC(=O)Nc1ccc(OC(F)(F)F)cc1 | -4.06%
CC(C)(C)NC(=O)NCC(c1ccc[nH]1)C(F)(F)F (stereo not drawn) | -6.65%
N/C(=N\OCc1noc(-c2ccsc2)n1)c1ccc(C(F)(F)F)cc1 | -8%
CCOC(=O)Cn1cc(Cl)ccc1=O | -2.49%
COC(=O)c1sccc1S(=O)(=O)Nc1ccccc1Sc1ncnc2c(C)csc12 | -5.48%
